Experimental data reported in article PMC4336329 (PLoS ONE, 2015).
Screen size: about 310,000 compounds; about 14,000 (4.5%) showed an effect of 50% or more. Effects have a minus sign here. For the sample, strong results were picked, then their nearest neighbours and some compounds at random.

Molecular target: human ether-à-go-go-related gene (hERG) potassium channel (human, UniProt Q12809)
Experiment: primary screen, population patch clamp on CHO cells stably expressing hERG; higher = less effect of the substance
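Note: peak tail current of the secondary pulse compared with the same well before compound.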

Sequence of human ether-à-go-go-related gene (hERG) potassium channel (Q12809 whole entry, looked up): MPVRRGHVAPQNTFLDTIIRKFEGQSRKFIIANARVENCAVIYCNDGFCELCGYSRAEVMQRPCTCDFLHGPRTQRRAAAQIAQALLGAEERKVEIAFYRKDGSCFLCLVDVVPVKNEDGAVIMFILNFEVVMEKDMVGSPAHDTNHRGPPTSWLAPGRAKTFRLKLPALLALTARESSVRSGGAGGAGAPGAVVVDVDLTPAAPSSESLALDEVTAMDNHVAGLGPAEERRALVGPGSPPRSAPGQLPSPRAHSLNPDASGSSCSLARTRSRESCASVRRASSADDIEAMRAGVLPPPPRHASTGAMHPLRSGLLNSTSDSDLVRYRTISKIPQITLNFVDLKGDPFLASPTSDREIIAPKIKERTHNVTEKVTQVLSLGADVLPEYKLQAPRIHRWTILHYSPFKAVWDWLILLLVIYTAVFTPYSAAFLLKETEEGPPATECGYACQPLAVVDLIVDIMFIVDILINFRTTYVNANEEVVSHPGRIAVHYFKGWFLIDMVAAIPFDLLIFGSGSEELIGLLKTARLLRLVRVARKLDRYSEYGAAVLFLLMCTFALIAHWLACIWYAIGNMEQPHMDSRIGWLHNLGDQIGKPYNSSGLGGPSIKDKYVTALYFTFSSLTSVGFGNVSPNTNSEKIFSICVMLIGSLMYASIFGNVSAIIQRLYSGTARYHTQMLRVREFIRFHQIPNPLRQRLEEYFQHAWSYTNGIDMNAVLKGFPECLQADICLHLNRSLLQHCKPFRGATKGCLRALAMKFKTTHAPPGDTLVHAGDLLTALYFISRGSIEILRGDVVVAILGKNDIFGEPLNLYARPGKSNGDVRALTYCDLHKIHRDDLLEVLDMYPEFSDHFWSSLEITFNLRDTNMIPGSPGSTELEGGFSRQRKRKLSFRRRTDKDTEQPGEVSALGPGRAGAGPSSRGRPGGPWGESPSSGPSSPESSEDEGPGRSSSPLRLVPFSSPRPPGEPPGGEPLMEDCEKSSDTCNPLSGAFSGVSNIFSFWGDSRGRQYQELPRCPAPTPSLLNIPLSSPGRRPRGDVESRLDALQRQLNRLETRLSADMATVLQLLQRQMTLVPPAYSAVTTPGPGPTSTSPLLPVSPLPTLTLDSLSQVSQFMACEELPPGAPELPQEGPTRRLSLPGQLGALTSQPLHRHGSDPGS

Row | SMILES | hERG current change (%, negative = inhibition) at 10uM [%]
1 | CCOC(=O)C1(CCCc2ccccc2)CCN(C(=O)c2cc(C)nn2CC)CC1 | -57.8
2 | Cc1cc(S(=O)(=O)N2CCCC2)ccc1OCC(=O)NCc1ccccc1 | -11.8
3 | COc1ccc(CN2CCc3ccc(NC(=O)CCc4ccccc4OC)cc3C2)c(O)c1 | -35.2
4 | Cc1ccc(OCC(=O)Nc2ccc(CN3CCOCC3)cc2)cc1 | -9.4
5 | O=S(=O)(c1cccs1)N1CCN(CC(O)COC2CCCc3ccccc32)CC1 (centres unmarked) | -25.1
6 | Cc1ccc(NC(=O)CN(C)C(=O)c2ccc(Sc3nncn3C)c([N+](=O)[O-])c2)cc1 | -40.3
7 | COC(=O)N/N=C(\C)c1ccccc1OC(F)F | 1.52
8 | NC(=O)C1=C[C@@H](c2coc3ccccc3c2=O)C[C@@H](OCc2ccc(CO)cc2)O1 | -31
9 | COc1ccc(NS(=O)(=O)c2cccc(C(=O)NCCCN3CCOCC3)c2)cc1 | 5.96
10 | Cc1ccccc1C(=O)Nc1ccccc1N1CCCCC1 | 8.11
11 | O=C(Nc1ccc(N2CCN(C(=O)c3ccccc3)CC2)c(Cl)c1)c1ccco1 | -29.5
12 | COc1ccc(NC(=O)CN(C)Cc2cccs2)cc1Cl | -15.7
13 | COc1cc(CNc2ccccc2SC)ccc1O | 12.8
14 | CN(C)CCSc1nc(N)c2c3c(sc2n1)CN(C)CC3 | 9.66
15 | C=CCn1c(C)cc(C(=O)COC(=O)c2cncc(Br)c2)c1C | -55.9
16 | Cc1ccc(NC(=O)c2ccc(-n3cncn3)c([N+](=O)[O-])c2)cc1 | -17.9
17 | CC(C)(C)c1ccccc1NC(=O)COC(=O)CN1C(=O)NC2(CCCC2)C1=O | 15.8
18 | COc1ccc(C(=O)Nc2nc3ccc(OC)cc3s2)cc1 | 12.6
19 | CC(=O)Nc1ccc(NS(=O)(=O)c2ccc(-c3cnc(C4CC4)o3)cc2)cc1 | 3.37

Row | SMILES | hERG current change (%, negative = inhibition) at 10uM [%]
20 | N#Cc1ccccc1NC(=O)COC(=O)C1CCN(C(=O)c2ccc(Cl)cc2)CC1 | -62.5
21 | CCCN(CCC)CCCNC(=O)CC(C(=O)N1CCc2ccccc21)n1ccnc1 (centres unmarked) | -0.225
22 | COc1ccc(OCC(=O)NCCCCCCNC(=O)COc2ccc(OC)cc2)cc1 | 10.6
23 | C=CCn1c(NC(=O)c2ccc(Br)o2)c(C(=O)OCC)sc1=S | 37
24 | CN1CCC(Oc2ccccc2Sc2ccccc2)CC1.O=C(O)C(=O)O | -64.5
25 | O=S(=O)(c1ccc(Cl)nc1)N1CCCCC1 | -1.17
26 | CCOC(=O)C1CCN(C(=O)c2cc3c(=O)n4cccc(C)c4nc3s2)CC1 | -15.5
27 | COc1cccc(CNC(=O)Nc2cccs2)c1 | 11
28 | COc1ccc(S(=O)(=O)C(C#N)c2nc3ccccc3nc2N2CCC(C)CC2)cc1 (centres unmarked) | 18.6
29 | Cc1ccccc1OCC(=O)NN1C(=O)C2C3C=CC(O3)C2C1=O (centres unmarked) | 12.3
30 | CCC(C)N(C)Cc1cccc(C2(O)CCN(S(=O)(=O)c3ccc(F)c(C)c3)CC2)c1 (centres unmarked) | -72.4
31 | O=C(O)CCCCn1c(SCc2cc(=O)n3cc(Cl)ccc3n2)nc2ccsc2c1=O | 2.87
32 | CCCCN1C[C@H](Cc2ccccc2)[C@@H](CC(=O)NCc2ccc(OC)cc2)C1=O | -61.8
33 | CCn1c(=O)c(=O)[nH]c2cc(C(=O)NC(C)c3ccc(S(N)(=O)=O)cc3)ccc21 (centres unmarked) | 3.47
34 | NC(=O)C1(S(=O)(=O)c2ccccc2)CCCCC1 | 13.2
35 | Cc1ccc(C)c(OCC(O)CNC2CCCC2)c1.Cl (centres unmarked) | 8.8
36 | NC(=O)C1CCN(/C=C2\C(=O)NC(=O)N(Cc3ccco3)C2=O)CC1 | 6.74
37 | Cc1ccc(CS(=O)Cc2ccc(C(=O)N3CCOCC3)o2)cc1 (centres unmarked) | -33.3
38 | O=C(CCS(=O)(=O)c1ccc(F)cc1)Nc1nnc(-c2ccc(F)cc2)o1 | -10.7

Row | SMILES | hERG current change (%, negative = inhibition) at 10uM [%]
39 | CCOc1ccc(CNC(=O)c2ccc(Sc3ccc(C)cc3)c(NC(C)=O)c2)cc1OC | -21.5
40 | COc1ccc(NCc2nnc(SCC(=O)Nc3ccc(OC)cc3OC)o2)cc1 | -9.35
41 | COc1ccc(C(=O)/C=C2\NCCc3cc(OC)c(OC)cc32)cc1OC | 11.6
42 | O=C(NCc1ccccc1Cl)c1cc2c(s1)CS(=O)(=O)C2 | -4.86
43 | O=[N+]([O-])c1ccc2cn(-c3ccccc3)nc2c1 | -0.226
44 | COc1cc(C(=O)N(Cc2ccc(C)o2)C2CCS(=O)(=O)C2)cc(OC)c1OC (centres unmarked) | 14.4
45 | COCC(=O)N1CCC(Oc2ccc(C(=O)NCCCC3CCCC3)cc2)CC1 | -71.5
46 | O=C(CN1C(=O)/C(=C/c2ccccc2)Sc2ccccc21)NCCCN1CCOCC1 | -42.8
47 | CCCn1c2ccccc2c2cnn(CC(=O)NCCOC)c(=O)c21 | -5.71
48 | CC(=O)c1c(N2CCN(c3cccc(Cl)c3)CC2)nc(=S)n(-c2ccccc2)c1C | -68.8
49 | C=CS(=O)(=O)c1ccc(Oc2ccc(S(=O)(=O)C=C)cc2)cc1 | -64.3
50 | N/C(=N\OC(=O)COc1ccccc1)c1ccc(Cl)cc1 | 2.9
51 | C=CCN1C(=O)/C(=C/C=C2/N(CC)c3ccc(S(=O)(=O)N(C)C)cc3N2CC)SC1=S | -56
52 | O=C(NC(=S)Nc1ccc2oc(=O)ccc2c1)c1cccc(Cl)c1 | 4.11
53 | Cc1ccc(-n2ncc3c2CCCC3NC(=O)c2csnn2)cc1C (centres unmarked) | -33.2
54 | COc1ccccc1C(=O)Nc1ccc(OCC(=O)N2CCCCC2)cc1 | -2.87
55 | CCOC(=O)/C(C#N)=C/c1cccc(C)c1 | 12.6
56 | Cc1ccc(OCC(=O)Nc2ccc3c(c2)nc(CCN2CCN(C)CC2)n3C)cc1 | -55.6
